Data taken from PubChem BioAssay (NCATS).
Results filed as inconclusive are left out. Activity calls are given as the source filed them. Calls follow the shape of the dose curve; as a rule, active = well fitted curve in the direction sought with a large enough effect; inconclusive = small, poorly fitted or top-dose-only effect, or another doubt; inactive = no such curve, though single readings can be large; an effect the other way counts as inactive or inconclusive.

Legend:
[1] = Cellular Toxicity (caspase-3) Mesangial (AID 660); details: mesangial cells, normalized: DMSO 0%, 100 µM tamoxifen 100%; at 91.7 µM (top of the series);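 also: combined caspase 3 and 7 activity read by Caspase-Glo luminescence; cells exposed to compound for 16 h before the caspase read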
In short: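 Caspase 3/7 activation measured by Caspase-Glo 3/7 luminescence (20 min, room temperature) following 16 h exposure of mesangial cells (1000/well); AC50 from Hill-equation fit, normalized to DMSO and 100 uM tamoxifen.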

[2] = Cellular Toxicity (caspase-3) SK-N-SH (AID 661);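 also: 0% = DMSO basal and 100% = 10 µM staurosporine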
In short: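 Caspase 3/7 activation was read by luminogenic substrate cleavage after 16 hour treatment of SK-N-SH cells. Signal was scaled between DMSO and 10 uM staurosporine, and concentration-response data were fitted with the Hill equation for AC50.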

[3] = Cellular Toxicity (caspase-3) H-4-II-E (AID 663); details: H-4-II-E rat hepatoma, scaled: DMSO 0%, 100 µM tamoxifen 100%; at 92.2 µM (top of the series);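 also: cells exposed to compound for 16 hr before readout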
In short: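 Caspase 3/7 activation measured by luminescent aminoluciferin substrate cleavage after 16 hr compound treatment of H-4-II-E cells in complete medium. Increase normalized between DMSO (basal) and 100 uM tamoxifen (100%); Hill-equation AC50 from concentration-response.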

[4] = Cellular Toxicity (caspase-3) Hek293 (AID 664); details: HEK293 caspase-3 activation, DMSO = 0%, 100 µM tamoxifen = 100%; at 92.2 µM (top of the series);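 also: cells exposed to compound for 16 h at 37 °C before readout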
In short: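 Concentration-response qHTS: caspase 3/7 activation measured by luminescent aminoluciferin substrate cleavage after 16 h compound exposure of Hek 293 cells. AC50 from Hill equation, with DMSO as basal and 100 uM tamoxifen as 100%.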

[5] = Cellular Toxicity (caspase-3) N2a (AID 665);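 also: compound exposure lasted 16 h at 37 °C before readout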
In short: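 Caspase-3/7 activation measured as luminescence from Caspase-Glo reagent (1 h, room temperature) after 16 h compound exposure of mouse N2a cells. AC50 values from Hill-equation concentration-response, scaled between DMSO and 10 uM staurosporine.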

[6] = Cellular Toxicity (caspase-3) NIH 3T3 (AID 666);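 also: caspase signal read after 16 h compound exposure; 0% = DMSO basal and 100% = 100 µM tamoxifen stimulation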
In short: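 Caspase-Glo 3/7 luminescence reported caspase activation in 1000 NIH 3T3 cells/well after 16 h compound exposure at 37 C. DMSO set basal and 100 uM tamoxifen set 100% stimulation; concentration-response modeled with the Hill equation for AC50.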

[7] = Cellular Toxicity (caspase-3) Renal Proximal Tubule (AID 667); details: Potency: caspase-3 activation;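 also: cells exposed to compound for 16 hours at 37 °C before detection; 0% = DMSO basal and 100% = 10 µM staurosporine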
In short: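 AC50 derived by standard Hill fit of concentration-response data, normalized between DMSO basal and 10 uM staurosporine as 100% stimulation. Cells: primary rat kidney proximal tubule, 16 h treatment at 37 °C.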

[8] = biological target: Cytochrome P450 3A4 (Homo sapiens) (UniProt P08684); test: qHTS Assay for Inhibitors and Substrates of Cytochrome P450 3A4 (AID 884); also: % is scaled to controls: 0 for no effect and ±100 for the full control effect; nearly all actives have a fitted effect of over 50% in size
Chain of Cytochrome P450 3A4 (Homo sapiens) (P08684 whole entry, looked up): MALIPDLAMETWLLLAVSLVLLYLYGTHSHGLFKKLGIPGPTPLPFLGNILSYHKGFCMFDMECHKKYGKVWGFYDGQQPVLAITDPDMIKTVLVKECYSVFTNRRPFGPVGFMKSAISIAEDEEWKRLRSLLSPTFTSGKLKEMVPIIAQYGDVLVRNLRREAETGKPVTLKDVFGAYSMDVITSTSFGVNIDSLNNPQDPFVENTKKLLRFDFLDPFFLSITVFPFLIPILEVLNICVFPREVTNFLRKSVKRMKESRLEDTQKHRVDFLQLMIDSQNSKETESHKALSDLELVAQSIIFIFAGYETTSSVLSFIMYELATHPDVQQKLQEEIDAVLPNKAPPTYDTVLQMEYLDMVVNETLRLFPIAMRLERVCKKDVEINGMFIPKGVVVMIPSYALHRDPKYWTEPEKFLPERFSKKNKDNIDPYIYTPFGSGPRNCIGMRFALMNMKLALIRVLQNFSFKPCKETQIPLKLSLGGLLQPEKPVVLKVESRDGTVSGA
In short: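 Luminescent readout of luciferin produced by CYP3A4 (20 nM) dealkylation of Luciferin-PPXE, 25 uM (its KM). NADPH-driven reaction ran 60 min at RT after 10 min compound preincubation; data scaled to 57 uM ketoconazole as 100% inhibition.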

[9] = Cell Viability - LYMP2-001 (AID 921);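 also: 0% = DMSO only and full inhibition = tetraoctylammonium bromide control wells; nearly all actives have a fitted effect of over 70% in size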
In short: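 Steps: seed 2500 lymphoblastoid cells/well; 5 hr, 37 C; add compound; 24 hr, 37 C; CellTiter-Glo reagent, 30 min room temperature; read luminescence. Concentration-response modeled by Hill equation for AC50.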

[10] = MultiTox-Fluor Cytotoxicity Assay - LYMP1-001 - Dead Cells (AID 946);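 also: 0% = DMSO and 100% = tetraoctylammonium bromide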
In short: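 LYMP1-001 lymphoblastoid cells (2500/well) treated 16 h at 37 C. Dead-cell protease cleavage of bis-AAF-R110 read at Ex/Em 485/520. Normalized to DMSO and 15 uM tetraoctylammonium bromide; AC50 from Hill fits.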

[11] = MultiTox-Fluor Cytotoxicity Assay - LYMP1-001 - Live Cells (AID 947);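 also: 0% = DMSO only and full inhibition = tetraoctylammonium bromide control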
[12] = Cell Viability - LYMP1-002 - Assay at 16 hr (AID 948);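 also: 0% = DMSO alone and full effect = 92 µM tetraoctylammonium bromide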
In short: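 Seed 2500 LYMP1-002 cells per well in complete medium and hold 5 hr at 37 C. Add compound across a concentration series and incubate 16 hr at 37 C. Add CellTiter-Glo, wait 30 min at room temperature, read luminescence.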

[13] = MultiTox-Fluor Cytotoxicity Assay - LYMP1-002 - Live Cells (AID 955); also: % is scaled to controls: 0 for no effect and ±100 for the full control effect
In short: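 After 16 h compound exposure at 37 C, live LYMP1-002 lymphoblastoid cells (2500/well) were quantified by cleavage of cell-permeant GF-AFC substrate, read at 405/510 nm after 60 min. Concentration-response fitted with Hill equation for AC50.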

[14] = MultiTox-Fluor Cytotoxicity Assay - LYMP1-002 - Dead Cells (AID 960);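 also: 0% = DMSO and 100% = tetraoctylammonium bromide; nearly all actives have a fitted effect of over 60% in size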
In short: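 Dead-cell fluorescence (Ex/Em 485/520) after 16 h compound exposure at 37 C of LYMP1-002 lymphoblastoid cells in complete medium; AC50 by Hill equation, with data scaled between DMSO and 15 uM tetraoctylammonium bromide.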

[15] = MultiTox-Fluor Cytotoxicity Assay - LYMP1-003 - Dead Cells (AID 961);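 also: 0% = DMSO and 100% = tetraoctylammonium bromide; nearly all actives have a fitted effect of over 70% in size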
In short: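 LYMP1-003 human lymphoblastoid cells (2500/well) exposed to compound 16 h at 37 C in complete medium; dead-cell protease read with bis-AAF-R110 fluorescence (Ex/Em 485/520) after 60 min at room temperature. Normalized to DMSO and 15 uM tetraoctylammonium bromide; AC50 from Hill fit.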

[16] = MultiTox-Fluor Cytotoxicity Assay - LYMP1-003 - Live Cells (AID 962);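 also: 0% = DMSO only and full loss = 92 µM tetraoctylammonium bromide; cytotoxic hits lower the live-cell protease signal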
In short: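 Live-cell protease activity (GF-AFC substrate, 405/510 nm, 60 min at room temperature) after 16 h, 37 C compound exposure of human lymphoblastoid LYMP1-003 cells; concentration-response fitted to the Hill equation for AC50.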

[17] = Cell Viability - LYMP1-003 - Assay at 24 hr (AID 963);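 also: plate controls were DMSO only for no effect and tetraoctylammonium bromide positive control for full effect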
In short: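 Concentration-response qHTS: ATP loss measured by CellTiter-Glo luminescence after 24 h compound exposure at 37 C. Cells were LYMP1-003 human lymphoblastoid, 2500 per well. AC50 derived via standard Hill equation modeling.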

[18] = Cell Viability - LYMP1-003 - Assay at 40 hr (AID 964); also: % is scaled to controls: 0 for no effect and ±100 for the full control effect; nearly all actives have a fitted effect of over 60% in size
In short: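 Viability is taken as cellular ATP, read by CellTiter-Glo luminescence after 40 h of compound exposure at 37 C. Cells: human lymphoblastoid line LYMP1-003 at 2500/well; AC50 values derived by Hill-equation fitting of concentration-response data.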

[19] = Cell Viability - LYMP2-003 (AID 965);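 also: cells exposed to compounds for 24 h before reading; 0% = DMSO only and full effect = 92 µM tetraoctylammonium bromide; nearly all actives have a fitted effect of over 50% in size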
In short: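 Seed 2500 lymphoblastoid cells/well; incubate 5 hr, 37 C; add compounds; incubate 24 hr, 37 C; add CellTiter-Glo, 30 min RT; read luminescence. AC50 from Hill fit.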

[20] = Cell Viability - LYMP2-004 (AID 966);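 also: plate controls were DMSO only for no effect and tetraoctylammonium bromide control for full effect; nearly all actives have a fitted effect of over 65% in size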
In short: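 AC50 values come from Hill modelling of concentration-dependent loss of intracellular ATP, measured by CellTiter-Glo luminescence. Human LYMP2-004 lymphoblastoid cells (2500/well) were exposed to compound for 24 h at 37 C.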

O=C(Cl)c1cccc([N+](=O)[O-])c1
inactive: caspase-3 activation [1] -1.19% | outcome [2] | caspase-3 activation [3] 3.32% | caspase-3 activation [4] 0.786% | outcome [5] | outcome [6] | Potency [7] | Potency [8] | Potency [9] | outcome [10] | outcome [11] | outcome [12] | outcome [13] | outcome [14] | Potency [15] | Potency [16] | Potency [17] | Potency [18] | Potency [19] | Potency [20]

O=C(O)CNC(=O)c1ccc([N+](=O)[O-])cc1
inactive: caspase-3 activation [1] -0.679% | outcome [2] | caspase-3 activation [3] 0.8% | caspase-3 activation [4] -2.43% | outcome [5] | outcome [6] | Potency [7] | Potency [8] | Potency [9] | outcome [10] | outcome [11] | outcome [12] | outcome [13] | outcome [14] | Potency [15] | Potency [16] | Potency [17] | Potency [18] | Potency [19] | Potency [20]

CCCCC(C=O)CC (stereo not drawn)
inactive: caspase-3 activation [1] 0.71% | outcome [2] | caspase-3 activation [3] 3.13% | caspase-3 activation [4] 1.03% | outcome [5] | outcome [6] | Potency [7] | Potency [8] | Potency [9] | outcome [10] | outcome [11] | outcome [12] | outcome [13] | outcome [14] | Potency [15] | Potency [16] | Potency [17] | Potency [18] | Potency [19] | Potency [20]

C/C=C1\CC2C=CC1C2 (stereo not drawn)
inactive: caspase-3 activation [1] -0.567% | outcome [2] | caspase-3 activation [3] 0.51% | caspase-3 activation [4] -0.412% | outcome [5] | outcome [6] | Potency [7] | Potency [8] | Potency [9] | outcome [10] | outcome [11] | outcome [12] | outcome [13] | outcome [14] | Potency [15] | Potency [16] | Potency [17] | Potency [18] | Potency [19] | Potency [20]

C=Cc1ccccc1C=C
inactive: caspase-3 activation [1] 0.384% | outcome [2] | caspase-3 activation [3] 0.884% | caspase-3 activation [4] 1.48% | outcome [5] | outcome [6] | Potency [7] | Potency [8] | Potency [9] | outcome [10] | outcome [11] | outcome [12] | outcome [13] | outcome [14] | Potency [15] | Potency [16] | Potency [17] | Potency [18] | Potency [19] | Potency [20]

O=C1CCC(=O)O1
inactive: caspase-3 activation [1] 0.974% | outcome [2] | caspase-3 activation [3] 0.691% | caspase-3 activation [4] 0.163% | outcome [5] | outcome [6] | Potency [7] | Potency [8] | Potency [9] | outcome [10] | outcome [11] | outcome [12] | outcome [13] | outcome [14] | Potency [15] | Potency [16] | Potency [17] | Potency [18] | Potency [19] | Potency [20]

C/C=C(/C)C#N
inactive: caspase-3 activation [1] -0.503% | outcome [2] | caspase-3 activation [3] 0.589% | caspase-3 activation [4] 0.51% | outcome [5] | outcome [6] | Potency [7] | Potency [8] | Potency [9] | outcome [10] | outcome [11] | outcome [12] | outcome [13] | outcome [14] | Potency [15] | Potency [16] | Potency [17] | Potency [18] | Potency [19] | Potency [20]

CC(C)N(C)C
inactive: caspase-3 activation [1] 0.455% | outcome [2] | caspase-3 activation [3] 0.576% | caspase-3 activation [4] 1.04% | outcome [5] | outcome [6] | Potency [7] | Potency [8] | Potency [9] | outcome [10] | outcome [11] | outcome [12] | outcome [13] | outcome [14] | Potency [15] | Potency [16] | Potency [17] | Potency [18] | Potency [19] | Potency [20]

CCCCC=O
inactive: caspase-3 activation [1] -1.05% | outcome [2] | caspase-3 activation [3] -0.686% | caspase-3 activation [4] -0.315% | outcome [5] | outcome [6] | Potency [7] | Potency [8] | Potency [9] | outcome [10] | outcome [11] | outcome [12] | outcome [13] | outcome [14] | Potency [15] | Potency [16] | Potency [17] | Potency [18] | Potency [19] | Potency [20]

CC(=O)OCCC(C)C
inactive: caspase-3 activation [1] 0.804% | outcome [2] | caspase-3 activation [3] -0.942% | caspase-3 activation [4] -0.0363% | outcome [5] | outcome [6] | Potency [7] | Potency [8] | Potency [9] | outcome [10] | outcome [11] | outcome [12] | outcome [13] | outcome [14] | Potency [15] | Potency [16] | Potency [17] | Potency [18] | Potency [19] | Potency [20]

O=Cc1c(Cl)cccc1Cl
inactive: caspase-3 activation [1] -0.583% | outcome [2] | caspase-3 activation [3] 5.93% | caspase-3 activation [4] 1.92% | outcome [5] | outcome [6] | Potency [7] | Potency [8] | Potency [9] | outcome [10] | outcome [11] | outcome [12] | outcome [13] | outcome [14] | Potency [16] | Potency [17] | Potency [18] | Potency [19] | Potency [20]

O=C(O)c1cc(Cl)cc(Cl)c1
inactive: caspase-3 activation [1] -0.386% | outcome [2] | caspase-3 activation [3] -0.143% | caspase-3 activation [4] 1.27% | outcome [5] | outcome [6] | Potency [7] | Potency [8] | Potency [9] | outcome [10] | outcome [11] | outcome [12] | outcome [13] | outcome [14] | Potency [15] | Potency [16] | Potency [17] | Potency [18] | Potency [19] | Potency [20]

CC(=O)Nc1ccc(N)cc1
inactive: caspase-3 activation [1] 0.253% | outcome [2] | caspase-3 activation [3] -0.322% | caspase-3 activation [4] -0.0268% | outcome [5] | outcome [6] | Potency [7] | Potency [8] | Potency [9] | outcome [10] | outcome [11] | outcome [12] | outcome [13] | outcome [14] | Potency [15] | Potency [16] | Potency [17] | Potency [18] | Potency [19] | Potency [20]

CCc1ccccc1O
inactive: caspase-3 activation [1] -0.562% | outcome [2] | caspase-3 activation [3] -0.213% | caspase-3 activation [4] -1.55% | outcome [5] | outcome [6] | Potency [7] | Potency [8] | Potency [9] | outcome [10] | outcome [11] | outcome [12] | outcome [13] | Potency [15] | Potency [16] | Potency [17] | Potency [18] | Potency [19] | Potency [20]
